PubChem BioAssay AID1117319 (Southern Research Institute, 2015)
Values joined by “and” are separate entries in the source; they are usually repeats but may differ in a detail not shown here. Equal values may be shown once. In all, about 260,000 compounds went through this assay and about 1,500 (0.58%) were called active. Not shown: some 5% with an inconclusive outcome.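 The calls were made as follows: active = inhibition above a set limit at one or more doses, reproduced on every date tested; inconclusive = results disagree between test dates, or hit never tested in dose response; inactive = the rest.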 The list is a sample of the results. Measured potencies and affinities stand elsewhere.

molecular target: Virion infectivity factor (Human immunodeficiency virus type 1 group M subtype B (isolate BH10)) + Virion infectivity factor (Human immunodeficiency virus type 1 group M subtype B (isolate BRU/LAI)) + Virion infectivity factor (Human immunodeficiency virus type 1 group M subtype B (isolate PCV12)) + Virion infectivity factor (Human immunodeficiency virus type 1 group M subtype B (isolate HXB2)) + DNA dC->dU-editing enzyme APOBEC-3G (Homo sapiens) (UniProt P69720+P69721+P69722+P69723+Q9HC16); experiment: HIV-1 Vif–A3G interaction blockers – biochemical, TR-FRET, GST-Vif 1-94, biotin-A3G peptide, dose response retest, primary screen (AID 1117319); settings: TR-FRET GST-Vif / biotin-A3G peptide binding; hits give high values;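 also: Vif residues 1-94 fused to GST binding biotinylated APOBEC3G peptide 110-148; 0% = full assay without inhibitor and 100% = GST in place of GST-Vif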

inhibition, inactive:
O=C(NCCCCNC(=O)C(F)(F)F)C(F)(F)F 0.85%
O=C(NCCCCCCCCCNC(=O)C(F)(F)F)C(F)(F)F 3.63%
O=C(COC(=O)CNC(=O)c1ccc(Br)o1)Nc1ccccc1OC(F)F 6.47%
CCOC(=O)COc1nc(-c2ccccc2)cc(-c2ccco2)c1C#N 4.55%
CCOC(=O)COc1nc(-c2ccc(C)cc2)cc(-c2ccco2)c1C#N -6.28%
Cc1cccc(CC(Cc2nc3ccccc3[nH]2)c2nc3ccccc3[nH]2)c1 (centres undefined) 10.6%
Cc1ccc2c(Cl)cc(Cl)c(OCC(=O)Nc3cccc(S(N)(=O)=O)c3)c2n1 -2.21%
O=C(N/N=C/C(Br)=C\c1ccccc1)c1ccco1 8.5%
Cc1ccc(-c2cc(C(=O)N/N=C/C(Br)=C/c3ccccc3)n[nH]2)o1 27.2%
CCOc1ccc(S(=O)(=O)Nc2cccc(C(=O)N3CCN(c4ccccc4O)CC3)c2)cc1 4.44%
COC(=O)/C(=N/Nc1cccc(C)c1)N1CCCc2ccccc21 24.9%
COC(=O)/C(=N/Nc1ccccc1OC)N1CCCc2ccccc21 14.5%
O=C(NCCc1ccccc1)C1CCN(S(=O)(=O)c2cccc3nsnc23)CC1 -0.39%
N#C/C(=C/c1ccc(N2CCCCCC2)o1)c1ccc(Cl)cc1 17.8%
N#C/C(=C/c1ccc(N2CCCCCC2)o1)c1ccc(F)cc1 5.86%
Cc1ccc(/C=C/C(=O)NCCCn2ccnc2)cc1 -9.33%
O=[N+]([O-])c1c(Nc2ccccc2O)ccc2nonc12 1.82%
O=[N+]([O-])c1c(Nc2ccccn2)cc(Cl)c2nonc12 10.6%
CN(C)c1cc(Nc2cccc(O)c2)c([N+](=O)[O-])c2nonc12 -10.7%
CC(=O)Nc1ccc(Nc2cc(N(C)C)c3nonc3c2[N+](=O)[O-])cc1 0.25%
CC(C)CC(=O)Nc1ccnn1C1CCN(C(=O)c2ccccc2F)CC1 -2.89%
CCOC(=O)c1c(/N=C/N(C)C)sc(C)c1C -7.57%
O=C(CCCN1C(=O)c2ccccc2C1=O)N1CCc2ccccc2C1 -3.95%
CN1CCN(C(=O)CN2C(=O)CC(C)(C)S(=O)(=O)c3ccccc32)CC1 -1.94%
O=C(NCCc1ccccc1Cl)c1cc(COc2ccc(F)cc2F)on1 2.92%
O=C(COc1ccc(-c2nnco2)cc1)Nc1ccc(F)c(Cl)c1 -11.6%
CCNC(=O)c1cc2c(=O)n3cccc(C)c3nc2n(CCc2ccccc2)c1=N -4.24%
N=c1c(C(=O)NCc2ccco2)cc2c(=O)n3ccccc3nc2n1CCc1ccccc1 19.6%
CCOc1cc(N2CCOCC2)c(OCC)cc1NC(=O)CSc1ncccn1 -9.38%
CCOc1cc(N2CCOCC2)c(OCC)cc1NC(=O)C(C)C 32.2%
CCOc1cc(N2CCOCC2)c(OCC)cc1NC(=O)C(C)(C)C 31%
CCOc1cc(N2CCOCC2)c(OCC)cc1NC(=O)CSc1nc(N)cc(=O)[nH]1 -6.18%
CCOc1cc(N2CCOCC2)c(OCC)cc1NS(=O)(=O)c1ccc2c(c1)CC(=O)N2 9.5%
CCN(CC)S(=O)(=O)c1ccc(N2CCOCC2)c(NS(=O)(=O)c2ccc(Cl)s2)c1 7%
CC1CCCC(C)N1C(=O)COc1cccc(Oc2ccccc2)c1 (centres undefined) -6.13%
O=C(Oc1cc(-c2ccccc2)no1)c1cccc(C(F)(F)F)c1 12%
CCCN(CC(=O)Nc1ccccc1C)C(=O)c1ccc(C)c(S(=O)(=O)N2CCCCC2)c1 -7.29%
COc1ccc(C(=O)NCc2cccnc2)cc1Br 7.76%
CCCCN1C(=O)NC(NC(=O)c2ccco2)(C(F)(F)F)C1=O (centres undefined) -1.08%
CCCCn1c(N)c(N(CC)C(=O)/C=C/c2ccco2)c(=O)[nH]c1=O -7.61%
Cn1nnc(NC(=O)/C=C/c2ccco2)n1 11.5%
COC(=O)C(=C/C=C/c1ccco1)C(=O)OC 32.7%
CC1Cc2c([nH]c3ccccc23)C(=O)N1 (centres undefined) 0.31%
COc1c2ccoc2c(OC(C)=O)c2oc(C)cc(=O)c12 0.13%
COC(=O)Cn1cnc2c1c(=O)n(C)c(=O)n2C 1.38%
Cc1csc(NC(=O)C2CCCCN2S(=O)(=O)c2ccccc2)n1 (centres undefined) 1.7%
CCc1nnc(SCC(=O)Nc2ccc(C(C)=O)cc2)nc1CC 2.81%
CC(=O)c1ccc(NC(=O)CSc2ccc(-c3ccco3)nn2)cc1 -1.56%
COc1cccc(NC(=O)CSc2nc(N)cc(N)n2)c1 3.65%
Cc1ccc(NC(=O)CSc2nnc(-c3ccco3)c(-c3ccco3)n2)cc1 25.5%
COc1cccc(NC(=O)CSc2ccc(-c3ccco3)nn2)c1 3.97%
O=C(CSc1n[nH]c(-c2ccco2)n1)Nc1ccccc1 5.48%
COc1ccc(CCNC(=O)COC(=O)/C=C/c2ccc(OCC#N)c(OC)c2)cc1OC 5.39%
CC(=O)Nc1ccc(NC(=O)Cn2ccc([N+](=O)[O-])n2)cc1 11.7%
COc1cccc(C2CC(c3cccs3)=NN2C(=O)CSC2=NN3CCCC(=O)N=C3S2)c1OC (centres undefined) 0.81%
O=C(c1ccco1)N1CCN(Cc2cc(=O)c(OCc3cccc(F)c3)co2)CC1 -1.67%
S=c1nc(-c2ccccc2)oc2c1CCCC2 2.15%
O=[N+]([O-])c1ccc(-c2nc(=S)c3c(o2)CCCC3)cc1 0.66%
Cc1nc2oc3ccccc3c(=O)c2cc1C(=O)O -10.2%
Cc1ccc(C)c(N2CCN(S(=O)(=O)c3ccc4c(c3)CCC(=O)N4)CC2)c1 24.6%
COc1ccc(C(=O)COC(=O)CNC(=O)c2ccc(Cl)cc2Cl)c(OC)c1 3.17%
Cc1cc(C)cc(NC(=O)CSCc2cnn(-c3ccccc3)c2-n2cccc2)c1 -0.62%
CCOc1ccc(NC(=O)CSCc2cnn(-c3ccccc3)c2-n2cccc2)cc1 -1.2%
Cc1cc2ccccc2n1CCNC(=O)C1CCCC1 23.5%
O=C(NCCn1ccc2ccccc21)C1CCCCC1 -2.31%
CC(C)CC(=O)NCc1ccc2[nH]c3c(c2c1)CCCC3 5.99%
O=C(CCN1CCC(c2ccc(Cl)s2)=N1)c1ccc(Cl)s1 -2.16%
CC(=O)NCC(=O)NC(Cc1ccccc1)C(N)=O (centres undefined) 18.9%
COc1cc(/C=C(\C#N)C(=O)N2CCOCC2)cc(Br)c1O -3.89%
CC(=C\C(=O)O)/C(=C/c1ccco1)C(=O)O 29.9%
NC(=O)/C(=C\c1ccco1)NC(=O)c1ccco1 13.1%
Cc1ccc2sc(N(CCCN(C)C)C(=O)c3ccc(S(=O)(=O)N4CCOCC4)cc3)nc2c1C 7.87%
CCOc1ccccc1CNc1ccc(O)cc1 -1.14%
COc1cc(CNC(C)(C)CO)cc(Br)c1OCc1ccccc1 14.2%
CCOc1cccc(CNn2cnnc2)c1OCc1ccccc1Cl 3.09%
C=CCOc1c(CNc2ccc(C(=O)O)cc2)cccc1OCC 5.17%
Fc1cccc(COc2ccccc2CNc2ccccc2)c1 8.86%
O=C(O)c1ccc(CNCc2cccc(OCc3ccc(F)cc3)c2)cc1 -2.79%
O=[N+]([O-])c1ccc(COc2cccc(CNc3ccc(F)cc3)c2)cc1 26.4%
CCOc1cc(CNc2ccccc2)cc(Br)c1OCc1ccc(F)cc1 -2.02%
O=C(c1cccn2c(=O)c3ccccc3nc12)N1CCN(Cc2ccc3c(c2)OCO3)CC1 3%
CN(C)CCn1cnc2c(c1=N)C(c1ccccc1)c1ccc3ccccc3c1O2 (centres undefined) -7.72%
CC1(C)Cc2ccccc2C(C(=O)c2ccccc2)=N1 -10.3%
CCOC(=O)c1cc2sccc2n1CC(=O)N1CCCc2ccccc21 -4.99%
CCN1CCN(CC(=O)N2N=C(c3cccs3)CC2c2ccc(C)cc2)C(=O)C1=O (centres undefined) 1.42%
Cc1csc(NC(=O)COc2ccc3c(C)cc(=O)oc3c2)n1 -13.9%
Cc1cccc(N2CCN(C(=O)CCNS(=O)(=O)c3ccc4c(c3)CCC(=O)N4)CC2)c1C -0.88%
CC(=O)c1ccc(N2CCN(C(=O)c3cc(C)on3)CC2)cc1 11.8%
CC(c1cccs1)N(C)Cc1nc(CCc2ccccc2)no1 (centres undefined) 2.69%
CN1C(=O)[C@H]2[C@@H](c3ccc(C(F)(F)F)cc3)N[C@]3(CCCN(CC4CCCCC4)C3=O)[C@H]2C1=O 2.73%
CCN(CC(=O)NC1CCS(=O)(=O)C1)C(=O)C(c1ccccc1)c1ccccc1 (centres undefined) 1.78% and 11.2%
CC(=O)N1CCN(S(=O)(=O)c2cccc(C(=O)NNC(=O)COc3c(C)cccc3C)c2)CC1 -12.3%
N#CCN1C(=O)C(=O)N(Cc2cccc(C(F)(F)F)c2)C1=O -1.35%
CC(NC(=O)c1ccccc1[N+](=O)[O-])C1CC2CCC1C2 (centres undefined) 1.73%
